Experimental data taken from publication PMC12136788.
Residue numbers refer to the chain shown, from its start. Whole data set: some 24,000 sequences, median “enrichment r” near 0.99, cut for the highest 2% near 3.7. This is one part of a sample in which the highest values are shown more often than they occur.

T1: UNK ZnF1-3 (human, UniProt Q9C0B0 31-174)
T1 sequence: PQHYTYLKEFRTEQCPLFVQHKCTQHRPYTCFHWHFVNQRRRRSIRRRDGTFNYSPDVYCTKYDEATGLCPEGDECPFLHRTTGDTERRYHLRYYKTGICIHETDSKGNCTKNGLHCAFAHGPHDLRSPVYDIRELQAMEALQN

B1: 107960272_107965159_2041_CDS_ENSG00000166266_ENST00000393094|human|control|control (ssRNA)
RNA: GGGAGUUCUACAGUCCGACGAUCUCUAGCAAGCUUGUUUACAUAAUCCGCUGGCAUACCAACUUCUCUUAGCCACUCUACCAUGUUUUCUUCAAUUUCACUAUCGGCAGAGAUGUCUAAUAUAAGACGUCGUGUCAAAUGAGCCAACAGAGGAUUGAGCAUCA
B2: chr1:95363480:95363481:-_ENSG00000117519_ENST00000538964|hu_mus|FALSE|FALSE (ssRNA)
RNA: GGGAGUUCUACAGUCCGACGAUCCGUGCCCUGGCUUCCGUUGUGAAUGACAGGUUCUGUGGGUGCGGCACAGUACUUGGGGUCAUAUACUUGCCGCCCAAGCCCAUACACGCUCAUUCCUUUCUGGGAAGCAACUUUGUUGGUCAACAGAGGAUUGAGCAUCA
B3: chr12:48362563:48362564:+_ENSG00000134291_ENST00000256686|hu_hu|hu_hu_hu_mus_False|58_98 (ssRNA)
RNA: GGGAGUUCUACAGUCCGACGAUCUCCGUCAAGCCCUUCAAGCCCCACUUGCGGGGGAAACUGUAAUCACUUUGUAUUUCUAAAAAAAAGAAACGCCAAAAACUUUCCAAAAAGCGGGGGUGGGGUGAGGCGGGAGGGGGAGGUCAACAGAGGAUUGAGCAUCA
B4: chr1:186721242:186721243:-_ENSMUSG00000026620_ENSMUST00000027929|mus_mus|FALSE|FALSE (ssRNA)
RNA: GGGAGUUCUACAGUCCGACGAUCAUAAUGAGUAUUAAAAAGAUGUGCCUUUUCUAGUGGCUUUACGUCGCAUACGUCACUAAUUAUGAAAGAAGGCAAAUGACCAGUUACAAAGCUCCACAUGACUGGAAUAAUGAUGUGGAACAACAGAGGAUUGAGCAUCA
B5: chr1:169302553:169302554:-_ENSMUSG00000026688_ENSMUST00000028005|mus_mus|FALSE|FALSE (ssRNA)
RNA: GGGAGUUCUACAGUCCGACGAUCAUGCAGGCAGGAGCUUUAGGUAUGAGGCUGAUGCCAGAUAAGUUUUUAUUAUAUUAAAAAAAAAAAAAAAACCAGUGCAACUGGAAAUCAGGGUGAGUCGCUGGAGGUGAGUGAGAGUCGCAACAGAGGAUUGAGCAUCA
B6: chr8:59070621:59070622:+_ENSMUSG00000038206_ENSMUST00000040218|mus_mus|motif|central (ssRNA)
RNA: GGGAGUUCUACAGUCCGACGAUCAAACAUGAUGAGCAAAUUAAGAAAAGUUCUGUAAAAUUAGUUAGUUCUGAGAUUUCGGAACGGGAAAACAGUGAAACAAAAAAGGGGGGGUGCAGUCAAGCUGGAUUUUACACACAGGCUCAACAGAGGAUUGAGCAUCA
B7: 219445452_219447802_500_3pUTR_ENSG00000144580_ENST00000542068|human|control|control (ssRNA)
RNA: GGGAGUUCUACAGUCCGACGAUCCUGGAUGUGAUGCUACACAUUGCAGUAAUGCCAGAGCAUUGCAAACUCUGUUAGACUGGUGUGCUGUCAAGGUGGGUGGGUUGAUAGAUGGAUAAAUAUUUACAAUUUCCUGUAAAAGUGCAACAGAGGAUUGAGCAUCA
B8: chr8:59070621:59070622:+_ENSMUSG00000038206_ENSMUST00000040218|mus_mus|FALSE|FALSE (ssRNA)
RNA: B6 RNA with G80U, G81A, G85U, G86A
B9: chr16:94690093:94690094:+_ENSMUSG00000040785_ENSMUST00000117648|mus_hu|mus_mus_mus_hu_True|8_88 (ssRNA)
RNA: GGGAGUUCUACAGUCCGACGAUCGGGCUGGGAUGACGGACACACAGAUCUUCCCAGAGGGGGAAAAAGUCUUAGUCGAUACUAAUUAAAAAGUGUUAAUGAUUUUUGAAAAUCAGAUUACAUCUAUUUGAAUCAUAAAGCAAACAACAGAGGAUUGAGCAUCA
B10: 60821080_60823165_1073_3pUTR_ENSMUSG00000021559_ENSMUST00000077453|mouse|control|control (ssRNA)
RNA: GGGAGUUCUACAGUCCGACGAUCUUCGACUAAGUGCUUGUUGGGUGUCUUUAGGCUUGAUCCAGGGGUGCUGCAAACUGUCCUGGAUUGUCAUCCUCUUCUUUGGAUCCUUGACCAGCAGUCUUCUGAUGAAAUCUUUGGCAACAACAGAGGAUUGAGCAUCA
B11: chr5:136386016:136386017:-_ENSMUSG00000051391_ENSMUST00000055808|mus_mus|motif|central (ssRNA)
RNA: GGGAGUUCUACAGUCCGACGAUCGGGGGUAUUUAACGGUUUCUGUUUUUGUGAUGGGCUGACCUUAAGGGUAAAGAAGAACGGAAAAAAAAAGUAUCCCCCGCAGCCCCCUCCCAAACACCCAUCAACCAAAACGGAACAGGGCAACAGAGGAUUGAGCAUCA
B12: chr7:141441981:141441982:+_ENSG00000106028_ENST00000265304|hu_mus|hu_hu_hu_mus_False|1_8 (ssRNA)
RNA: GGGAGUUCUACAGUCCGACGAUCCUCAUGUCUUACAAACUGACGAAAUACCUGUAACACAGGUCUUCGAAACAUGGCUUCUGUUUUUCUUACAACCUAAUCUUUAGGCUUUUCCUAAAGGAAAGAAUAACCCGAGCAGCCCAGCAACAGAGGAUUGAGCAUCA
B13: chr11:46405157:46405158:+_ENSG00000110492_ENST00000395566|hu_hu|hu_hu_hu_mus_False|8_78 (ssRNA)
RNA: GGGAGUUCUACAGUCCGACGAUCCCCUCCCCACUUUGGGCACUUGGUGUGGGCGUGAAGGCAGGGCCGUGAUUGACAGAGCUGACAGGAAGACAAAAGGCACUGGUGGGUUAUAUCUUGGGCCUGUGAGAGGGAGGGGCUCCGCAACAGAGGAUUGAGCAUCA

The binders below were run against T1, UNK ZnF1-3 (assay: nsRBNS (natural sequence RNA bind-n-seq); RBNS binding buffer (assumed for nsRBNS): 25 mM Tris pH 7.5, 150 mM KCl, 3 mM MgCl2, 0.01% Triton X-100, 500 ug/ml BSA, 20 U/ml SUPERase-In, 4 C; UNK is unkempt and MSI1 is Musashi-1; names of the RNAs are library labels; protein concentration not given here; high values mean tight binding).
B1 gave a binding signal of 0.643 enrichment R.
In the case of B2, the binding signal is reported as 0.529 enrichment R.
In the case of B3, the binding signal is reported as 1.56 enrichment R.
Work on B4 yielded a binding signal of 0.52 enrichment R.
B5 gave a binding signal of 7.4 enrichment R.
For B6, the binding signal was 9.45 enrichment R.
With B7 the binding signal was 1.19 enrichment R.
B8 gave a binding signal of 7.52 enrichment R.
B9 gave a binding signal of 1.05 enrichment R.
B10 showed a binding signal of 0.466 enrichment R.
With B11 the binding signal was 0.928 enrichment R.
B12 showed a binding signal of 0.751 enrichment R.
B13 was tested, and the binding signal was 2.15 enrichment R.
